In the supplement of paper PMC10127200:
Where a name gives a salt, the structure may show the parent alone.

Experiments:
Assay in all cases: Euclidean distance of Cell Painting phenotypic profile (signed KS, 77 features) to DMSO centroid (dimensionless distance); 5 or 10 uM (library dependent); higher = stronger phenotypic change vs DMSO (phenoactivity)
Conditions in all cases: 48 h
[1] = test system: 786-O
Summary of the method: (§1)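 At 10 or 5 uM, as set by the library, and 0.1% DMSO final, compounds were applied for 48 h to five cancer lines and one healthy fibroblast line. Stained cells were imaged confocally at 20X in 9 fields per well, and Harmony extracted 77 features scored as signed Kolmogorov-Smirnov statistics against vehicle wells on the same plate. Profiles underwent plate-position correction, correlation weighting and replicate averaging at the top dose. Phenoactivity is the Euclidean distance from each such profile to the median vehicle profile.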

[2] = test system: A549
Summary of the method: as §1

[3] = test system: DU145
Summary of the method: as §1

[4] = test system: FB
Summary of the method: as §1

[5] = test system: HEPG2
Summary of the method: as §1

[6] = test system: OVCAR4
Summary of the method: as §1

Row | SMILES | Euclidean distance [1] | Euclidean distance [2] | Euclidean distance [3] | Euclidean distance [4] | Euclidean distance [5] | Euclidean distance [6]
1 | C=CC(=O)N1CC[C@H](n2nc(C#Cc3cc(OC)cc(OC)c3)c3c(N)ncnc32)C1 | 2.21 | 1.47 | 2.08 | 4.1 | 3.97 | 1.58
2 | CN1C(C(=O)Nc2ccccn2)=C(O)c2ccccc2S1(=O)=O [Piroxicam] | 0.732 | 0.909 | 0.966 | 0.725 | 1.06 | 0.704
3 | CNC(=O)c1cc(Oc2ccc(NC(=O)Nc3cc(C(C)(C)C)nn3-c3ccc4ncccc4c3)c(F)c2)ccn1 [DCC-2036 (Rebastinib)] | 2.89 | 3.75 | 4.62 | 2.57 | 2.72 | 2.63
4 | Nc1nc(F)nc2c1ncn2[C@@H]1O[C@H](CO)[C@@H](O)[C@@H]1O [Fludarabine] | 1.67 | 1.6 | 1.17 | 1.81 | 1.21 | 1.63
5 | CO[C@H]1CC[C@H](N2C(=O)CNc3ncc(-c4ccc(C(C)(C)O)nc4)nc32)CC1 | 3.2 | 3.38 | 2.56 | 3.76 | 2.34 | 3
6 | O=C1c2cccc3c2[C@H](CCC3)CN1[C@@H]1CN2CCC1CC2 [Palonosetron HCl] | 1.56 | 0.602 | 0.971 | 0.972 | 1.29 | 1.22
7 | CCCCNc1ccc(C(=O)OCCOCCOCCOCCOCCOCCOCCOCCOCCOC)cc1 [Benzonatate] | 1.17 | 1.09 | 0.781 | 1.36 | 0.687 | 1.37
8 | O=c1c2ccccc2nc2n1CCc1c-2[nH]c2ccccc12 [Rutaecarpine] | 0.752 | 1.05 | 1.52 | 1.22 | 1.08 | 1.48
9 | O=C1[C@H](Cc2ccc(O)cc2)N2C(=O)CCN(C(=O)NCc3ccccc3)[C@H]2CN1Cc1cccc2ccccc12 | 2.87 | 2.53 | 1.39 | 3.88 | 1.43 | 2.09
10 | C[C@H]1COC2=C1C(=O)C(=O)c1c2ccc2c1CCCC2(C)C [Cryptotanshinone] | 1.53 | 2.51 | 1.48 | 1.17 | 1.25 | 1.31
11 | C=C[C@@H]1C[C@]1(NC(=O)[C@@H]1C[C@@H]2CN1C(=O)[C@H](C(C)(C)C)NC(=O)O[C@@H]1C[C@H]1CCCCCc1nc3ccc(OC)cc3nc1O2)C(=O)NS(=O)(=O)C1CC1 [Grazoprevir] | 1.16 | 1.31 | 1.33 | 1.88 | 0.937 | 1.22
12 | CN1C(=O)OC(C)(C)C1=O [Trimethadione] | 0.978 | 1.26 | 0.732 | 0.717 | 0.658 | 0.721
13 | O=C1[C@H]2CCCC[C@H]2C(=O)N1CCCCN1CCN(c2nsc3ccccc23)CC1 [Perospirone hydrochloride] | 2.05 | 1.44 | 1.08 | 1.59 | 1.05 | 1.36
14 | CC[C@H]1OC(=O)[C@@](C)(F)C(=O)[C@H](C)[C@@H](O[C@@H]2O[C@H](C)C[C@H](N(C)C)[C@H]2O)[C@](C)(OC)C[C@@H](C)C(=O)[C@H](C)[C@H]2N(CCCCn3cc(-c4cccc(N)c4)nn3)C(=O)O[C@]12C [Solithromycin] | 1.63 | 1.89 | 1.57 | 1.86 | 2.27 | 0.99
15 | Nc1ccc(O)c(C(=O)O)c1 [Mesalamine] | 1.49 | 0.636 | 2.08 | 1.06 | 0.538 | 1.24
16 | CCCNc1nc(Nc2ccc(C#N)cc2)ncc1C#CCCCNC(=O)[C@H](C)N(C)C(=O)/C=C/CN(C)C | 6.39 | 4.68 | 5.29 | 5.42 | 5 | 5.67
17 | C=C1CC/C=C(/C)CC[C@@H]2[C@@H]1CC2(C)C [Œ≤-Caryophyllene] | 1.02 | 0.652 | 0.86 | 0.747 | 0.457 | 1.68
18 | CN1CCN(CCCN2c3ccccc3Sc3ccc(C(F)(F)F)cc32)CC1 [Trifluoperazine 2HCl] | 2.52 | 2.25 | 1.58 | 2.19 | 3.04 | 1.8
19 | Cc1ccc(C(=O)c2cc(O)c(O)c([N+](=O)[O-])c2)cc1 [Tolcapone] | 0.991 | 1.18 | 1.08 | 0.848 | 0.591 | 1.5
20 | COc1cc(C(C)=O)ccc1O [Apocynin] | 0.601 | 1.23 | 0.921 | 0.872 | 1.6 | 0.864
21 | COc1ccc(C2=N[C@@H](c3ccc(Cl)cc3)[C@@H](c3ccc(Cl)cc3)N2C(=O)N2CCNC(=O)C2)c(OC(C)C)c1 [Nutlin-3] | 1.4 | 3.54 | 1.03 | 2.68 | 2.58 | 1.17
22 | COc1ccc2[nH]c([S+]([O-])Cc3ncc(C)c(OC)c3C)nc2c1 (stereo unspecified) [Omeprazole] | 3.37 | 2.83 | 3.32 | 3.97 | 4.04 | 2.98
23 | C[C@]12CC[C@H](O)CC1=CC[C@@H]1[C@@H]2CC[C@]2(C)C(n3cnc4ccccc43)=CC[C@@H]12 [Galeterone] | 0.604 | 1.11 | 0.901 | 1.35 | 2.1 | 1.04

Row | SMILES | Euclidean distance [1] | Euclidean distance [2] | Euclidean distance [3] | Euclidean distance [4] | Euclidean distance [5] | Euclidean distance [6]
24 | Cc1cc(Nc2cc(N3CCN(C)CC3)nc(Sc3ccc(NC(=O)C4CC4)cc3)n2)n[nH]1 [VX-680 (Tozasertib. MK-0457)] | 2.67 | 3.95 | 3.26 | 3.01 | 1.92 | 2.98
25 | CCCCOC(=O)c1ccc(O)cc1 [Butylparaben] | 1.05 | 1.03 | 1.11 | 1.03 | 0.462 | 1.66
26 | C1=N/C2=N/c3ccc(OCCN4CCCC4)c(c3)COC/C=C/COCc3cccc(c3)C(=C1)N2 [Pacritinib (SB1518)] | 3.54 | 3.52 | 2.51 | 3.49 | 3.79 | 3.42
27 | CC(C)[C@H]1CC[C@H](C(=O)N[C@H](Cc2ccccc2)C(=O)O)CC1 [Nateglinide] | 2.04 | 1.19 | 1.17 | 0.97 | 0.589 | 1.71
28 | NCCS [Cysteamine HCl] | 0.86 | 0.424 | 0.624 | 1.02 | 0.897 | 1.07
29 | COc1ccc(F)c(F)c1C(=O)c1cnc(NC2CCN(S(C)(=O)=O)CC2)nc1N | 2.79 | 3.51 | 2.68 | 2.58 | 3.18 | 4.31
30 | CN[C@@H]1[C@@H](O)[C@@H](O[C@@H]2[C@@H](O)[C@H](O[C@H]3OC(CN)=CC[C@H]3N)[C@@H](N)C[C@H]2N)OC[C@]1(C)O [Sisomicin sulfate] | 1.2 | 1.53 | 0.985 | 0.996 | 0.672 | 1.05
31 | Nc1ccn([C@@H]2O[C@H](CO)[C@@H](O)[C@@H]2O)c(=O)n1 [Cytarabine hydrochloride] | 3.21 | 3.25 | 2.45 | 2.97 | 2.73 | 3.43
32 | Cc1ccc(Cl)cc1N(CC(=O)Nc1c(F)cccc1F)S(C)(=O)=O | 0.896 | 1.9 | 0.886 | 0.614 | 0.565 | 0.763
33 | O=C(NC(NC(=S)Nc1ccc(F)c([N+](=O)[O-])c1)C(Cl)(Cl)Cl)C(c1ccccc1)c1ccccc1 (stereo unspecified) | 1.02 | 2.27 | 1.38 | 1.49 | 1.56 | 1.25
34 | C1N2CN3CN1CN(C2)C3 [Methenamine] | 1.23 | 0.437 | 0.592 | 0.896 | 0.586 | 1.2
35 | COC(=O)c1ccc2c(c1)NC(=O)/C2=C(\Nc1ccc(N(C)C(=O)CN2CCN(C)CC2)cc1)c1ccccc1 [Nintedanib (BIBF 1120)] | 3.7 | 4.29 | 2.53 | 4.05 | 2.66 | 3.01
36 | C[C@H](Nc1ccc(C#N)n(C)c1=O)c1cc2cc(Cl)ccc2[nH]c1=O [Olutasidenib (FT-2102)] | 1.42 | 0.866 | 0.784 | 1.36 | 0.641 | 1.06
37 | CCCCC(O)c1ccccc1 (stereo unspecified) [Fenipentol] | 1.46 | 1.44 | 1.43 | 0.766 | 0.912 | 1.68
38 | CO[C@H]1/C=C/O[C@@]2(C)Oc3c(C)c(O)c4c(O)c(c(/C=N/N5CCN(C)CC5)c(O)c4c3C2=O)NC(=O)/C(C)=C\C=C\[C@H](C)[C@H](O)[C@@H](C)[C@@H](O)[C@@H](C)[C@H](OC(C)=O)[C@@H]1C [Rifampin] | 1.56 | 0.64 | 1.44 | 1.36 | 2.28 | 1.14
39 | Cc1cccc(CN2CCN(C(c3ccccc3)c3ccc(Cl)cc3)CC2)c1 (stereo unspecified) [Meclizine 2HCl] | 1.66 | 1.27 | 0.732 | 1.06 | 0.511 | 1.51
40 | Nc1ncn([C@H]2C[C@H](O)[C@@H](CO)O2)c(=O)n1 [Decitabine] | 1.92 | 1.42 | 1.18 | 1.43 | 1.56 | 1.55
41 | CCCCc1oc2ccc(NS(C)(=O)=O)cc2c1C(=O)c1ccc(OCCCN(CCCC)CCCC)cc1 [Dronedarone] | 4.33 | 4.18 | 3.45 | 3.39 | 4.6 | 3.76
42 | CCC1=C(C)CN(C(=O)NCCc2ccc(S(=O)(=O)NC(=O)N[C@H]3CC[C@H](C)CC3)cc2)C1=O [Glimepiride] | 1.39 | 0.608 | 0.621 | 0.992 | 0.508 | 0.801
43 | N#Cc1ccc2[nH]c(O)c(-c3ccc(CN4CCOCC4)cn3)c2c1 | 3.45 | 2.98 | 2.02 | 1.79 | 1.72 | 3.02
44 | Cc1cc(Nc2ncc(Cl)c(Nc3ccccc3S(=O)(=O)C(C)C)n2)c(OC(C)C)cc1C1CCNCC1 [Ceritinib (LDK378)] | 6.15 | 4.94 | 7.35 | 6.34 | 4.96 | 5.69
45 | CCCCNC(=O)NS(=O)(=O)c1ccc(C)cc1 [Tolbutamide] | 1.41 | 0.625 | 0.836 | 0.823 | 0.337 | 0.856
46 | CC(C)c1nc(CN(C)C(=O)N[C@H](C(=O)N[C@@H](Cc2ccccc2)C[C@H](O)[C@H](Cc2ccccc2)NC(=O)OCc2cncs2)C(C)C)cs1 [Ritonavir] | 1.49 | 1.26 | 1.08 | 1.35 | 1.58 | 1.77
